High-throughput results from PubChem.
Most compounds without a hit are left out; they make up all but 6.8% or so of the library.
Pf Dd2 growth = blocks growth of Plasmodium falciparum Dd2 parasites | P. falciparum Dd2 growth, SYBR Green, 72 h; active compounds read low | activity change, % at 10 µM | 94,000 tested, 2.3% active | AID 1159554; in the data active means activity change below about -80%; inconclusive means no clear call, values can overlap the other calls
T cruzi growth-1 = inhibitors of T. cruzi proliferation; T. cruzi beta-gal in NIH3T3, GalScreen luminescence, 90 h; inhibition, % at 8.34 µM; 77,000 tested, 5.9% active;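 active means mean inhibition above about 93%, with at least 55% of replicates each passing it, limit read from the data, passing the limit was not always enough; inconclusive means only one of those two conditions holds; inactive means neither condition holds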
C diff HTS = blocks growth of Clostridium difficile; AID 1259249; growth activity, negative = inhibition, % at 16 µg/mL (by protocol); 86,000 tested, 0.25% active; Clostridium difficile clinical isolate growth, OD600, 24 h; active compounds read low;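 active means mean growth activity at or below -80% and every replicate also at or below -80%; inconclusive means mean at or below -80% but some replicate above -80%; inactive means mean growth activity above -80%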;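 further: 0% = DMSO wells and -100% = levofloxacin 16 µg/mL wells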
T cruzi growth-2 = inhibitors of T. cruzi proliferation; shares compounds with T cruzi growth-1; T. cruzi beta-gal in NIH3T3, GalScreen luminescence, 90 h; inhibition, % at 8.35 µM; 5,600 tested, 72% active;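 active means mean replicate inhibition above about 95% and at least 55% of replicates individually reaching it, limit read from the data; inconclusive means only one of the two criteria is met; inactive means neither criterion is met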
T cruzi growth-3 = blocks T. cruzi growth in NIH3T3 host cells; shares compounds with T cruzi growth-1; T. cruzi beta-gal in NIH3T3, GalScreen luminescence, 90 h; inhibition, % at 2.09 µM; 5,600 tested, 21% active;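 active means mean inhibition above about 95%, with at least 55% of replicates also reaching it, limit read from the data; inconclusive means meets just one of the two conditions; inactive means meets neither condition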;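 further: plate controls were neutral control median for no effect and positive control median for full effect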
NIH3T3 tox = NIH/3T3 (mouse) viability loss; NIH/3T3 viability, CellTiter-Glo ATP luminescence, 90 h; cytotoxicity (signal decrease), % at 8.35 µM; AID 651742; 5,600 tested, 14% active; shares compounds with T cruzi growth-1;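 active means mean signal decrease across replicates above about 35% based on untreated-well scatter, with enough replicates individually passing, limit read from the data; inconclusive means no rule stated though some were filed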;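 further: 0% = median of neutral control wells and 100% = median of positive control wells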
3T3 cytotox 2 = NIH/3T3 (mouse) viability loss | shares compounds with T cruzi growth-1 | NIH/3T3 viability, CellTiter-Glo ATP luminescence, 90 h | inhibition, % at 24.9 µM | 5,600 tested, 56% active;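 active means mean loss of cell viability signal at or above a set limit, and enough replicates individually reaching it; inconclusive means meets only the mean limit or only the replicate share; inactive means meets neither condition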;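 further: 0% = median of neutral control wells and 100% = median of positive control wells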
* = called active by the depositor; ? = inconclusive; nt = not tested or not shown.

SMILES	Pf Dd2 growth	T cruzi growth-1	C diff HTS	T cruzi growth-2	T cruzi growth-3	NIH3T3 tox	3T3 cytotox 2
OC[C@H]1[C@H](c2ccc(C#CC3(O)CCCC3)cc2)[C@H]2CN(Cc3ccccc3F)CCCCN21	-26	44	6	nt	nt	nt	nt
CN(C)C(=O)[C@H]1[C@H](CO)[C@H]2Cn3c(ccc(-c4ccccc4)c3=O)[C@H]2N1CCC(F)(F)F	nt	-14	-8	nt	nt	nt	nt
CN(C)CC#Cc1ccc([C@H]2[C@H](CO)N3CCCCN(S(=O)(=O)c4ccccc4)C[C@@H]23)cc1	-48	60	3	nt	nt	nt	nt
CCCC(=O)Nc1ccc2c(c1)C(=O)N(C)C[C@@H](OC)[C@@H](C)CN(Cc1ccccc1)[C@H](C)CO2	-23	33	3	nt	nt	nt	nt
C[C@H]1CN([C@@H](C)CO)C(=O)c2cccc(NC(=O)c3ccc(-c4nccs4)cc3)c2O[C@@H]1CN(C)Cc1ccc(-c2ccccc2)cc1	-84*	99*	-6	107*	68	-3	-14
C[C@H](CO)N1C[C@H](C)[C@H](CN(C)S(=O)(=O)c2ccc(Cl)cc2)Oc2c(NC(=O)C3CCOCC3)cccc2C1=O	-8	-105	10	nt	nt	nt	nt
C[C@H](CO)N1C[C@H](C)[C@@H](CN(C)C(=O)CC2CC2)Oc2cc(C#CCC3CCCC3)ccc2S1(=O)=O	-66	116*	17	?	102*	31	104*
C[C@H]1CN([C@@H](C)CO)C(=O)c2cc(/C=C/c3ccccc3)cnc2O[C@@H]1CN(C)C(=O)C1CCCCC1	-88*	99*	-11	101*	61	9	?
C[C@H](CO)N1C[C@H](C)[C@@H](CN(C)C(=O)c2cccnc2)Oc2cc(C#CC3CC3)ccc2S1(=O)=O	-25	21	8	nt	nt	nt	nt
C[C@@H]1CCCCO[C@@H](CN(C)C(=O)CCC(F)(F)F)[C@H](C)CN([C@@H](C)CO)C(=O)c2cc(NS(=O)(=O)c3cn(C)cn3)ccc2O1	24	17	1	nt	nt	nt	nt
C[C@H](CO)N1C[C@H](C)[C@H](CN(C)C(=O)c2cccc(F)c2)Oc2cc(C#CC3CCCC3)ccc2S1(=O)=O	-65	123*	nt	103*	78	5	103*
O=S(=O)(c1ccccc1)N1CCCCN2[C@H](C1)[C@@H](c1ccc(C#Cc3cccnc3)cc1)[C@@H]2CO	-1	?	-1	?	46	0	24
C/C=C/c1ccc(C2[C@@H]3CN(C(=O)Nc4ccccc4F)C[C@H]2N3)cc1 (stereo not given in full)	-15	nt	5	nt	nt	nt	nt
COc1ccc2c3c(n(C)c2c1)[C@@H](CO)N(C(=O)Nc1ccc(F)cc1)CC31CN(Cc2cccnc2)C1	-72	nt	-1	nt	nt	nt	nt
O=C(Nc1ccccc1)Nc1ccc2c(c1)[C@H]1C[C@H](CC(=O)N3CCOCC3)O[C@@H](CO)[C@H]1O2	8	10	0	nt	nt	nt	nt
C[C@@H]1CN([C@@H](C)CO)C(=O)c2cc(C#C[C@@H](C)O)cnc2O[C@H]1CN(C)C(=O)CN1CCOCC1	-18	58	-5	nt	nt	nt	nt
C[C@@H]1CN([C@H](C)CO)S(=O)(=O)c2ccc(C3=CCCCC3)cc2O[C@H]1CN(C)Cc1ccccc1	-53	119*	nt	87	101*	78*	106*
O=C(Nc1ccc2c(c1)[C@H]1C[C@H](CC(=O)N3CCc4ccccc4C3)O[C@@H](CO)[C@H]1O2)NC1CCCC1	-19	nt	-1	nt	nt	nt	nt
C[C@@H]1CN([C@@H](C)CO)C(=O)c2cccc(NS(C)(=O)=O)c2O[C@@H]1CN(C)S(=O)(=O)c1cn(C)cn1	5	-81	nt	nt	nt	nt	nt
COc1ccc(S(=O)(=O)Nc2ccc3c(c2)C(=O)N([C@H](C)CO)C[C@H](C)[C@@H](CN(C)C(=O)Nc2cccc4ccccc24)OCCCC[C@@H](C)O3)cc1	-58	40	nt	nt	nt	nt	nt
C[C@H]1CN([C@@H](C)CO)S(=O)(=O)c2ccc(C#CC3CCCCC3)cc2O[C@H]1CN(C)C(=O)Cc1ccncc1	-18	42	nt	nt	nt	nt	nt
Cc1ccc(S(=O)(=O)N(C)C[C@H]2Oc3c(NS(=O)(=O)c4ccc(Cl)cc4)cccc3C(=O)N([C@H](C)CO)C[C@H]2C)cc1	7	-6	-16	nt	nt	nt	nt
C[C@@H]1CN([C@@H](C)CO)S(=O)(=O)c2ccc(C#CC3CCCC3)cc2O[C@H]1CN(C)C(=O)c1cccc(F)c1	?	120*	nt	91	100*	41*	106*
COCC#Cc1ccc2c(c1)O[C@H](CN(C)Cc1ccccc1F)[C@H](C)CN([C@H](C)CO)S2(=O)=O	-46	-1	-1	nt	nt	nt	nt
C[C@H](CO)N1C[C@H](C)[C@H](CN(C)Cc2ccc(Oc3ccccc3)cc2)Oc2ccc(NS(C)(=O)=O)cc2CC1=O	-1	nt	-20	nt	nt	nt	nt
SMILES	Pf Dd2 growth	T cruzi growth-1	C diff HTS	T cruzi growth-2	T cruzi growth-3	NIH3T3 tox	3T3 cytotox 2
C[C@@H]1CN([C@H](C)CO)C(=O)c2cccc(NC(=O)c3nc4ccccc4s3)c2O[C@H]1CN(C)C(=O)Nc1ccc(C(F)(F)F)cc1	-86*	93*	-5	?	?	19	50*
C[C@@H]1CN([C@H](C)CO)C(=O)Cc2cc(NC(=O)c3ccncc3)ccc2O[C@H]1CN(C)CC1CC1	20	64	0	nt	nt	nt	nt
CNC[C@H]1OCc2cnnn2CCCC(=O)N([C@@H](C)CO)C[C@H]1C	1	120*	5	29	60	11	1
C/C=C/c1ccc2c(c1)O[C@@H](CN(C)C(=O)c1ccc3c(c1)OCO3)[C@H](C)CN([C@H](C)CO)S2(=O)=O	-52	11	1	nt	nt	nt	nt
Cc1ccccc1S(=O)(=O)N(C)C[C@@H]1OCc2cnnn2CCCC(=O)N([C@@H](C)CO)C[C@@H]1C	27	?	2	68	48	-3	15
N#Cc1ccc(-c2ccc3c(c2)[C@H]2[C@H](CCN2C(=O)C2CC2)[C@@H](CO)N3)cc1	16	105*	-5	?	70	-2	32*
COc1ccc2c3c(n(C)c2c1)[C@@H](CO)N(C(=O)Cc1ccccc1)CC31CN(C(=O)Cc2ccccc2)C1	-32	nt	10	nt	nt	nt	nt
O=C(c1cccc(F)c1)N1CC2(C1)[C@H](c1ccccc1)[C@H](CO)N2C(=O)C1CC1	41	nt	-5	nt	nt	nt	nt
C[C@H](CO)N1C[C@H](C)[C@H](CN(C)Cc2ccc(Oc3ccccc3)cc2)Oc2c(NC(=O)NC3CCCCC3)cccc2C1=O	6	?	16	100*	105*	?	52*
OC[C@@H]1[C@@H](c2ccc(C#Cc3ccccc3F)cc2)[C@H]2CN(Cc3cncnc3)CCCCN12	-52	92	-5	nt	nt	nt	nt
C[C@@H]1CCCCO[C@H](CN(C)CC2CCCCC2)[C@@H](C)CN([C@H](C)CO)C(=O)c2cc(NC(=O)Nc3ccc(F)cc3)ccc2O1	-57	39	11	nt	nt	nt	nt
C[C@H](CO)N1C[C@H](C)[C@H](CN(C)Cc2ccc(Oc3ccccc3)cc2)Oc2cc(-c3ccncc3)ccc2S1(=O)=O	-75	124*	28	101*	104*	64*	64*
